# PINK1 modulator – A Quantitative High throughput Screen to Identify Chemical Modulators of PINK1 Expression | PINK1 immunofluorescence, high-content cytometry, 24 h | Potency, µM (titrated, usually from 76.6 µM), without a hit: at the highest dose activation (PINK1 increase), hits mostly activators | 410,000 tested, 0.2% active | AID 624263, 2012; active = well fitted activation curve with a large enough effect; inconclusive = small, poorly fitted or top-dose-only effect; cell line not stated here; note: % of control where 0% means no effect; nearly all actives have a fitted effect of over 65% in size
#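 A stable cell line was treated with compounds at 5 concentrations for 24 hours, with CCCP as control. PINK1 levels and mitochondrial localization were measured by immunofluorescence with mitochondrial, cell and nuclear markers after fixation, read by laser-scanning cytometry.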
# SW480 rerep – A quantitative high throughput screen for small molecules that induce DNA re-replication in SW480 colon adenocarcinoma cells. AID 624297, 2012. SW480 DNA re-replication, Hoechst DNA content imaging, 48 h. Potency, µM (top dose mostly 46.1 µM), for the others: top-dose re-replication activation, hits mostly activators. 340,000 tested, 1.8% active; note: % of control where 0% means no effect; nearly all actives have a fitted effect of over 55% in size
#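 250 cells/well; 23 nL cpd via pin tool; 48 hr, 37 C, 5% CO2; Hoechst 40 min; imager read of total nuclear intensity, ex 405/em 500-530 nm.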
# MCF10A rerep – A quantitative high throughput screen for small molecules that induce DNA re-replication in MCF 10a normal breast cells; 350,000 tested, 2.9% active; Potency, µM (highest dose often 46.1 µM), for the others: at the top dose activity, positive = re-replication, actives largely listed as activators; MCF 10A DNA re-replication, Hoechst nuclear intensity, 48 h; note: % of control where 0% means no effect; nearly all actives have a fitted effect of over 50% in size
# KB-3-1 tox – qHTS assay for MDR1-selective chemotherapeutics: Primary screen using the parental adenocarcinoma cell KB-3-1; 400,000 tested, 1.4% active; Potency, µM (doses to about 46.1 µM), usual class: cytotoxic; AID 1347075, 2019; KB-3-1 viability, CellTiter-Glo ATP luminescence, 72 h; note: % is set by controls: 0 for no effect and ±100 for the full control effect; nearly all actives have a fitted effect of over 60% in size
#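 Viability of parental KB-3-1 cells, measured by CellTiter-Glo luminescence, followed a 72 h incubation at 37 °C with pinned compounds in phenol-red-free DMEM containing 10% FBS.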
# TSG101-PTAP inh – qHTS Assay for Iinhibitors of HIV-1 Budding by Blocking the Interaction of PTAP/TSG101; Potency, µM (highest dose often 115 µM), without a hit: at the top dose activity change, negative = inhibition, usual class: inhibitors; 340,000 tested, under 10 active; Fluorescence polarization, FITC-PTAP peptide / Tsg101 binding; Tumor susceptibility gene 101 protein (Homo sapiens), Q99816; active = well fitted inhibition curve with a large enough effect in the main read-out, with a control signal flat, not every such curve was filed as active; inconclusive = small, poorly fitted or top-dose-only effect, or effect the other way, or a change in a side signal; inactive = no such curve, though single readings can be large or run the other way; note: % of control where 0% means no effect
# Target sequence (Q99816 whole entry, looked up): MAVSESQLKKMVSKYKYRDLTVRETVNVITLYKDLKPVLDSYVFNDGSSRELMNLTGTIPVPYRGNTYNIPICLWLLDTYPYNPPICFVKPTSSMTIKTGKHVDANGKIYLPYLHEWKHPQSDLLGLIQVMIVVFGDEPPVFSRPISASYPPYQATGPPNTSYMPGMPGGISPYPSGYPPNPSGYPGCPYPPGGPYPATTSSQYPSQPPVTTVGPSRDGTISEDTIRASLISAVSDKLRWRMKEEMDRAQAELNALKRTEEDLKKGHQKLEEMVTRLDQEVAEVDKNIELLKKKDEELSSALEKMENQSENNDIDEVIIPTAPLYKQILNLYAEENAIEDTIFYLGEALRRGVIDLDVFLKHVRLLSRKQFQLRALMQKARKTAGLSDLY
#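 FP read-out: FITC-PTAP peptide, 50 nM final, binding Tsg101 binding domain, 10 uM final; 20 min, r.t.; 10 mM HEPES pH 7.5, 0.15 M NaCl, 0.01% Tween 20, 3 mM EDTA, 0.1 mM TCEP.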
# KB-V1 MDR tox – qHTS assay for MDR1-selective chemotherapeutics: Primary screen using the drug-selected MDR subline cells KB-V1. KB-V1 MDR cells viability, CellTiter-Glo, 72 h. Potency, µM (doses to about 46.1 µM), most hits filed as cytotoxic. 400,000 tested, 3.4% active; note: % is set by controls: 0 for no effect and ±100 for the full control effect; nearly all actives have a fitted effect of over 60% in size
#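 In this primary screen, KB-V1 cells overexpressing P-gp are incubated with library compounds (lowest to highest concentration) for 72 h at 37 degrees C before a luminescent ATP viability read.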
# The depositor's hits bear a star; i = inactive; ? = inconclusive; nt = no result shown; ! = not confirmed by another sample; [ ] = another dose, or the depositor's remark. Hits are enriched below; roughly 6.8% of the tested compounds scored in any of these assays. Unless noted, calls come from the whole dose curve; as a rule, active = well fitted curve in the direction sought with a large enough effect; inconclusive = small, poorly fitted or top-dose-only effect, or another doubt; inactive = no such curve, though single readings can be large; an effect the other way counts as inactive or inconclusive. Potency is the fitted concentration of half-maximal effect.
SMILES,PINK1 modulator,SW480 rerep,MCF10A rerep,KB-3-1 tox,TSG101-PTAP inh,KB-V1 MDR tox
O=C(N[C@@H]1c2ccccc2C2(CCN(Cc3c(O)ccc4ccccc34)CC2)[C@H]1O)c1ccccc1,0%,nt,nt,nt,nt,nt
COc1ccccc1/C=C/c1nc(C#N)c(N2CCCCC2)o1,2%,nt,nt,nt,nt,nt
COc1ccccc1OCc1nc2ccccc2n1Cc1ccccc1,1%,nt,nt,i,nt,i
Clc1ccc2nc(SCc3nnc(-c4ccccc4)o3)[nH]c2c1,2%,6%,4%,i,1%,16µM*
CCOc1ccc(-c2oc3cc(Cl)ccc3c(=O)c2O)cc1OC,1%,nt,nt,i,nt,?
Cc1cc(NC(=O)c2cccnc2)cc(-c2nc3cc(Cl)ccc3o2)c1O,3%,nt,nt,i,nt,i
COc1cc(N=c2c([N+](=O)[O-])nn(-c3ccc4c(c3)OCCO4)n2O)cc(OC)c1,-2%,?,21µM*,?,-9%,6.5µM*
COc1ccc(C(=O)CC2(O)C(=O)N(Cc3ccccc3Cl)c3ccccc32)cc1 (stereo not given),0%,nt,nt,?,nt,18µM*
Cc1ccc(CCNC(=O)c2ccc(CS(=O)(=O)Cc3ccccc3F)o2)cc1,1%,2%,27%,i,-4%,5.8µM*!
COc1ccc(S(=O)(=O)Nc2c(O)ccc3ccccc23)cc1OC,0%,4%[9.22 µM],16µM*,i,-2%,i
Cc1nnc(NC(=O)C2CC(=O)N(c3ccc4c(c3)OCCO4)C2)s1 (stereo not given),0%,9%,8%,i,-6%,?
CC(=O)Nc1ccc(Nc2c3c4c(cccc4n(C)c2=O)C(=O)c2ccccc2-3)cc1,?,-3%,12%,i,?,i
Cc1ccc2c(c1)C=CC(C#N)N2C(=O)c1ccccc1 (stereo not given),3%,2.1µM*,?,4.6µM*,-1%,9.2µM*
Fc1ccc(/C=C\c2nccc3c2[nH]c2ccccc23)cc1,2%,18µM*,6.5µM*,i,-2%,i
Cc1ccc(NCC(=O)c2ccc([N+](=O)[O-])cc2)cc1,2%,-5%,-5%,i,0%,i
CCCCOc1cccc(C(=O)NC(=S)Nc2cccnc2)c1,4%,-6%,3%,i,0%,18µM*
COc1ccccc1NC(=O)C(CC(C)C)NC(=O)C1CCCCC1 (stereo not given),1%,-2%,3%,i,-6%,4.1µM*
COc1ccc(C(=O)N2CCc3cc(OC)c(OC)cc3C2COc2ccc3c(C)cc(=O)oc3c2)c(OC)c1 (stereo not given),0%,nt,nt,?,nt,i
CC(=O)Nc1ccc(C(=O)N2CCCC(n3cc(C(=O)NCC(C)C)nn3)C2)cc1 (stereo not given),1%,nt,nt,nt,nt,nt
CCc1ccccc1NC(=O)c1ccc(Cn2cc([N+](=O)[O-])cn2)cc1,2%,1µM*,-2%,i,1%,i
CCSc1nnc(NC(=O)CSc2nccn2-c2cccc(C)c2C)s1,2%,2%,24%,i,1%,21µM*
O=C(COc1ccc(F)cc1)Nc1nnc(S(=O)(=O)N2CCc3ccccc32)s1,3%,nt,nt,i,nt,i
Cc1ccc(N2C(=O)CCSC23C(=O)N(Cc2ccc(F)cc2)c2ccccc23)cc1 (stereo not given),-1%,nt,nt,i,nt,?
CCCOC(=O)c1cccc(NC(=O)COc2ccc([N+](=O)[O-])cc2)c1,4%,-2%,12%,i,2%,?

# Screening data deposited in PubChem BioAssay by National Center for Advancing Translational Sciences (NCATS).
